The record followed here is PubChem BioAssay AID1345085 (National Center for Advancing Translational Sciences (NCATS), 2018).

Inconclusive results are not listed. A number with no mark means an inactive call. Calls of active or inactive are those of the source. Calls follow the shape of the dose curve; as a rule, active = well fitted cell-killing curve with a large enough effect; inconclusive = small, poorly fitted or top-dose-only effect, or effect the other way; inactive = no such curve, though single readings can be large or run the other way.
% is scaled to controls: 0 for no effect and ±100 for the full control effect; potency is read from the fitted curve at half-maximal effect.

The assay deals with JEG-3. Put plainly: Confirmatory qHTS for gynecologic anti-cancer compounds from libraries of approved drugs and bioactive compounds. Also: nearly all actives have a fitted effect of over 55% in size. To be noted: gynecologic cancer cell panel viability, ATPlite luminescence, 48 h; series mostly up to 57.6 µM; activity change, negative = viability loss: at the top concentration. The procedure, abridged: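 Cells (1,000/well) were plated, left 16 h at 37 C/5% CO2, then given compound at 11 concentrations (1:3) from 57.5 uM to 0.977 nM for 48 h. ATPlite luminescence after 15 min at room temperature gave IC50 values.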
`O=c1cc(CN2CCOCC2)occ1OCCCCCSc1ccnc2cc(C(F)(F)F)ccc12`: the Potency was 8.63 µM (active). As to `CCN(CC)CCCC(C)Nc1ccnc2cc(Cl)ccc12` (configuration not stated), the “activity change, negative = viability loss” value was 8.84% [at 19.5 µM]. On to `COc1cc(N2CCC(N(C)C)CC2)ccc1Nc1ncc(Cl)c(Nc2ccccc2P(C)(C)=O)n1`, for which the Potency was 15.3 µM (active).

Take `CCCCc1nc2cc(/C=C/C(=O)NO)ccc2n1CCN(CC)CC`: the Potency was 1.53 µM (active). On to `CC(C)n1nc(-c2cc3cc(O)ccc3[nH]2)c2c(N)ncnc21`, for which the Potency was 17.2 µM (active). Regarding `Cc1nc(N)nc(N)c1-c1ccc(Cl)c(Cl)c1`, the Potency is 17.2 µM (active).

As for `COC(=O)c1ccc2c(C(=Nc3ccc(N(C)C(=O)CN4CCN(C)CC4)cc3)c3ccccc3)c(O)[nH]c2c1`, the “activity change, negative = viability loss” value was 10.5%. For `Nc1ncn([C@@H]2O[C@H](CO)[C@@H](O)[C@H]2O)c(=O)n1`, the “activity change, negative = viability loss” value was -6.25%.

For the compound `C=CC(=O)Nc1cc2c(Nc3ccc(F)c(Cl)c3)ncnc2cc1OCCCN1CCOCC1`, the Potency was 27.3 µM (active). Consider `CC(C)Oc1ccc2c(=O)c(-c3ccccc3)coc2c1`, for which the Potency was 24.3 µM (active). Take `Nc1ccn([C@@H]2O[C@H](CO)[C@@H](O)C2(F)F)c(=O)n1`: the “activity change, negative = viability loss” value is -23.6%. As to `CC[C@H](CC#N)OC(=O)N[C@@H](C)c1cccc(NC(=O)Nc2ccc(-c3cnco3)c(OC)c2)c1`, the Potency was 15.3 µM (active).

Turning to `CCCC(Nc1nc(-c2ccc(NC(=O)NCC)c(OC)c2)ncc1C)c1cccnc1` (configuration not stated), the Potency is 0.153 µM (active). On to `CS(=O)(=O)c1ccc(C(=O)Nc2ccc(Cl)c(-c3ccccn3)c2)c(Cl)c1`, for which the “activity change, negative = viability loss” value was -1.27%. `CC(C)C[C@H](NC(=O)[C@H](Cc1ccccc1)NC(=O)c1cnccn1)B(O)O`: the Potency was 0.217 µM (active).

For the compound `COc1cccc2c1C(=O)c1c(O)c3c(c(O)c1C2=O)C[C@@](O)(C(=O)CO)C[C@@H]3O[C@H]1C[C@H](N)[C@H](O[C@@H]2CCCCO2)[C@H](C)O1`, the Potency is 13.7 µM (active). Same read-out and setting: under `CN(C)C/C=C/C(=O)Nc1cc2c(Nc3ccc(F)c(Cl)c3)ncnc2cc1OC1CCOC1` (configuration not stated) stands 19.3 µM (active). For `O=C1c2c(O)ccc(O)c2C(=O)c2c(NCCNCCO)ccc(NCCNCCO)c21`, the Potency was 2.43 µM (active).

Turning to `O=C(CCCCCCNC(=O)c1cnc(N(c2ccccc2)c2ccccc2)nc1)NO`, the Potency is 7.69 µM (active). On to `O=C(CCCCCCC(=O)Nc1ccccc1)NO`, for which the Potency is 2.43 µM (active). Regarding `CC1=C(CO)C(=O)O[C@@H]([C@@H](C)[C@H]2CC[C@H]3[C@@H]4C[C@H]5O[C@]56[C@@H](O)C=CC(=O)[C@]6(C)[C@H]4CC[C@]23C)C1`, the Potency is 5.3 µM (active).

In the case of `Nc1ccccc1NC(=O)c1ccc(CNC(=O)OCc2cccnc2)cc1`, the Potency was 3.85 µM (active). Turning to `Cc1cc(C(=O)N2CCN(c3cccc(Cl)c3)CC2)n(-c2ccccc2)n1`, the Potency is 3.43 µM (active). For the compound `Nc1ccccc1NC(=O)c1ccc(CNc2nccc(-c3cccnc3)n2)cc1`, the Potency is 2.17 µM (active).

Consider `CCC1C(=O)N(C)c2cnc(Nc3ccc(C(=O)NC4CCN(C)CC4)cc3OC)nc2N1C1CCCC1` (configuration not stated), for which the Potency was 0.0153 µM (active). Same read-out and setting: in the case of `O=C(Nc1cn[nH]c1-c1nc2ccc(CN3CCOCC3)cc2[nH]1)NC1CC1` it was 12.2 µM (active); in that of `Nc1nccc(Oc2ccc(NC(=O)c3c[nH]cc(-c4ccc(F)cc4)c3=O)cc2F)c1Cl`, 4.32 µM (active). In the case of `CC[C@@]1(O)C(=O)OCc2c1cc1n(c2=O)Cc2cc3cc(O)ccc3nc2-1`, the Potency is 0.217 µM (active). On to `COCCOc1ccc2c(c1)ncn2-c1ccc2cccc(N3CCC(N)CC3)c2n1`, for which the Potency is 10.9 µM (active). On the same count and under the same terms, under `CCN1CCN(Cc2ccc(Nc3ncc(F)c(-c4cc(F)c5nc(C)n(C(C)C)c5c4)n3)nc2)CC1` stands 9.68 µM (active).

Regarding `Cc1nc2ccc(CN(C)c3ccc(C(=O)NC(CCC(=O)O)C(=O)O)s3)cc2c(=O)[nH]1` (configuration not stated), the “activity change, negative = viability loss” value was -13.6%. As for `COc1cccc2cc(-c3nc(C4CCC(C(=O)O)CC4)n4ncnc(N)c34)[nH]c12` (configuration not stated), the “activity change, negative = viability loss” value was -15%.
